# Molecular target: SFT2D2
# Experiment: pooled miR-30 sensor sort-seq; sequence = guide strand
# Conditions: shRNA
# Further: reference of the scale not given here.
row,Sequence,sensor-assay potency score (higher = more potent)
1,TGATAGTTGCAATCAAACGAGT,-0.692
2,TTGCAATCAAACGAGTAGGCTC,-0.3
3,TTATCCTGGTACTCCAGCTTAA,-1.39
4,TATAGCAAAACACGCAATGAAG,-1.77
5,TTTATCCTGGTACTCCAGCTTA,-0.866
6,TCAAACATTCGCTTCAGCTGTT,0.727
7,TGCAAAACACAACAGCACCATG,-1.45
8,AAGAGGTGTAGTCCCTTCCTGG,-1.12
9,TACAAAACTGTCCACCAGCTTC,-0.963
10,ATCACAAGCAACACATTGCTGC,-0.583
11,TTAATGAAGATGCCTCAACAAC,-1.49

# Molecular target: SFTA2
# Experiment: as above
# Conditions: shRNA
row,Sequence,sensor-assay potency score (higher = more potent)
1,TTGAGATCTTGCATGGTGGAGG,-0.323
2,TGGAGGGTGACGCTGGTCCCTG,-1.43
3,ATTTGTCAGAAAAGACTCCTTC,0.636
4,AATTTGTCAGAAAAGACTCCTT,-0.354
5,TCAAGCAATTCCAGGAAGCTGG,-0.742
6,TTCCATGTGAGCTGCCAAGGAG,-0.915
7,TTTGTCAGAAAAGACTCCTTCA,0.111
